In the library only some 4.6% were active in any assay of this set; here they are far more common.
AHR act: activators of human aryl hydrocarbon receptor. P35869. AHR-responsive luciferase reporter cells, luminescence. activation, % at 5 µM. actives 2.5% (n = 320,000); in the data active means activation above about 47%;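 further: 0% = vehicle wells and 100% = reference agonist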
HSF1 inhib: HSF1 inhibition; NIH3T3-HGL HSE-luciferase, MG132-induced, luminescence 8 h; stronger effect = lower value; actives 0.77% (n = 300,000); activity change, negative = inhibition, % at 7.5 µM (by protocol);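 active means more than half of replicate wells show activity change below -50%, luminescence cut by over half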;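 further: luciferase reports HSF-1 transcriptional activity via heat shock element; 0% = median of DMSO wells and -100% = zero luminescence signal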
HSF1 activator: increases HSF-1 driven luciferase reporter signal; actives 1.7% (n = 300,000); NIH3T3-HGL HSF-1 luciferase reporter, MG132, 8 h; 100% = twice DMSO control signal; AID 504408; activation, % at 9 µM;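 active means mean replicate activation of at least 50% with a set share of replicates each reaching 50%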;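 further: 0% = median of the neutral control wells and 100% = twice that signal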
FXN GAA850 act: frataxin GAA850 promoter activation; HEK293 lucGAA850 FXN promoter luciferase reporter, 24 h; percent of 10 µM SAHA response; activation, % at 6 µM; actives 0.56% (n = 360,000);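 active means activation above the average of all compounds screened plus 3 SD, cutoff fixed separately per campaign, cut at about 7.5% in these data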;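 further: 0% = DMSO wells and 100% = 10 µM SAHA wells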
* hit, by the source's call; · = no result shown.

SMILES	AHR act	HSF1 inhib	HSF1 activator	FXN GAA850 act
Cc1cc(C)c(C)c(OCC(=O)N2CCN(c3ccccn3)CC2)c1	27	0	-5	4
Cc1c(/C=N/NC(=O)CNc2ccccc2)c2ccccn2c1C(=O)c1ccccc1	53*	1	7	-3
Cn1c(CCN2CCOCC2)nc2cc(NC(=O)COc3ccccc3)ccc21	-3	57	68*	4
Cc1ccccc1Nc1nc(N)nc(COC(=O)C(NC(=O)c2ccco2)C(C)C)n1 (configuration not stated)	7	-1	4	2
COc1ccc(NC(=O)COC(=O)c2ccc(-n3cnnn3)cc2)c([N+](=O)[O-])c1	-1	·	·	0
Cc1[nH]nc2nc(SCC(=O)NCCC3=CCCCC3)n(-c3ccc(Br)cc3)c(=N)c12	10	3	6	-2
NC(=S)N=Nc1c(O)[nH]c2ccccc12	7	-2	-8	0
CCOC(=O)/C(=C/c1ccc(OC(=O)c2ccccc2)cc1)C(C)=O	-1	73	77*	3
CC1CCN(C(=O)CCCOc2cc(=O)n(C)c3ccccc23)CC1	6	37	75*	1
O=[N+]([O-])c1cccc(-c2csc(Nc3ccccc3)n2)c1	48*	10	1	6
Cc1[nH]c2ccc3ccccc3c2c(=O)c1C/C=C/Cl	47*	8	7	0
CCN1C(=O)c2ccccc2S(=O)c2ccc(C(=O)N3CCCC3)cc21 (configuration not stated)	1	-85*	-88	2
COc1cc2c(cc1NC(=O)CSc1nnc(Cc3cccs3)n1Cc1ccco1)oc1ccccc12	28	18	37	-3
Cc1ccccc1C(=O)NC(=S)N(C)C1CCCCC1	11	-1	-7	1
Cc1cc(C(=O)COC(=O)c2ccc(N)c([N+](=O)[O-])c2)c(C)n1-c1ccc2c(c1)OCO2	1	·	·	0
O=C(CCl)Nc1cc(-c2ccccc2)nn1-c1ccccc1	2	27	48	-10
O=C(Cc1ccccc1F)Nc1ccc(SC(F)F)cc1	11	27	59*	3
COc1cc(OC)cc(C(=O)Nc2ccccc2N2CCOCC2)c1	61*	-6	-3	0
COc1ccc(C/C(=N\O)c2ccc(OC)cc2)cc1	3	35	53*	4
Cc1cc(OCC(=O)Nc2cccnc2)c2c(C)c(C)c(=O)oc2c1	78*	0	17	-1
Cc1cccc(CN2CCc3c([nH]c4ccccc34)C2C(C)(C)C)n1 (configuration not stated)	60*	-2	-4	1
Cn1c(C(=O)NCC2CCCO2)cc2c(=O)n(C)c3ccccc3c21 (configuration not stated)	49*	-9	4	-1
COc1ccc(O/C(=N\S(=O)(=O)c2ccccc2)c2ccccc2)cc1	2	0	0	-3
Cc1cccc(Nc2nc3c(s2)CCCC3)c1	10	9	19	7
COc1ccc(Cl)cc1NC(=O)/C=C\C(=O)O	17	0	-11	5
SMILES	AHR act	HSF1 inhib	HSF1 activator	FXN GAA850 act
CCOC(=O)c1c(CSc2ccccc2)n(C)c2cc(Br)c(OC)c(O)c12	-1	1	4	1
O=S(=O)(NCCC(c1ccc(F)cc1)c1ccco1)c1ccccc1 (configuration not stated)	-2	6	-12	1
O=C(Cc1c[nH]c2ccccc12)Nc1ccccc1N1CCOCC1	18	-7	-6	3
CCOc1ccc(CN(C)CC(=O)Nc2cccc(S(=O)(=O)N(C)c3ccccc3)c2)cc1	0	13	0	2
CCCCN(C(=O)NC(=O)Nc1ccccc1C)S(C)(=O)=O	22	2	-7	5
COc1ccc(CCN2C(=O)/C(=C\c3ccco3)SC2=S)cc1OC	·	-1	6	3
COc1ccccc1NC(=O)Cc1nn(C)c(=O)c2ccccc12	64*	0	30	-3
Cc1cc([N+](=O)[O-])ccc1NC(=O)CCC(=O)N1CCCC1	1	-1	7	-1
O=C(Nc1ccccc1)Nc1ccc2ccccc2n1	4	2	24	4
CC(C)CC(=O)NC(=S)Nc1cccc(NC(=O)c2ccccc2)c1	5	0	5	0
NC(=O)Cn1cc(C(=O)COc2ccccc2)c2ccccc21	75*	-4	3	·
O=c1c(Cl)c(N/N=C/c2ccc(Cl)cc2)cnn1-c1ccccc1	50*	11	9	0
COc1ccc(C=O)cc1Cn1ccnc1C	0	-77*	-77	1
Cc1ccc(NC(=O)c2cc(=O)c3ccccc3o2)cc1	55*	3	24	1
COCCCNC(=O)/C(C#N)=C/c1c(N2CCN(c3ccccc3)CC2)nc2c(C)cccn2c1=O	22	4	17	1
CC1CN(C(=O)/C=C/c2ccc3c(c2)OCO3)CC(C)O1 (configuration not stated)	60*	-6	-1	0
O=C(Nc1cc(Cl)ccc1N1CCOCC1)c1cccnc1Cl	70*	-4	12	0
CC(=O)Nc1c(C(=O)c2ccccc2)oc2ccccc12	109*	-7	16	0
COc1ccc(N(C(=O)c2cnccn2)C(C(=O)NC2CCCCC2)c2ccc(Cl)cc2)cc1 (configuration not stated)	1	0	-6	3
COc1ccc(C2C3=C(CC(C)(C)CC3=O)Nc3c2c(=O)[nH]c(=O)n3Cc2ccccc2)cc1 (configuration not stated)	2	2	15	-3
CC(C)(C#N)N([O-])C=C[N+](=O)C(C)(C)C#N	-3	-3	-6	-2
CCN=c1scc(C)n1/N=C/c1cc(Br)c(O)c(OC)c1	49*	-13	0	-1
CCOC(=O)c1ccccc1NC(=O)c1ccc2c(SCC(=O)O)c3c(nc2c1)CCCC3	3	-77*	-80	1
COc1ccc(-c2cc(C(=O)Nc3c(C)n(C)n(-c4ccccc4)c3=O)no2)cc1	1	0	-11	-2
CC(=O)c1ccc(NC(=S)N2CCN(CCN3C(=O)c4cccc5cccc(c45)C3=O)CC2)cc1	122*	3	15	-1
SMILES	AHR act	HSF1 inhib	HSF1 activator	FXN GAA850 act
CC(=O)C[C@H]1c2cc(F)ccc2S(=O)(=O)N1c1ccc(N(C)C)cc1	6	-62*	-65	-2
CC1(C)Oc2ccc(C(=O)NC3CC3)cc2N(CC(=O)N2CCOCC2)C1=O	74*	0	2	-1
O=C1c2ccccc2C(=O)C1(O)O	4	·	·	·
C/C(=C\C(=O)C(F)(F)F)Nc1ccc(C)cc1	-2	-7	-8	0
COC(=O)c1ccc(NC(=O)c2ccc3nc(C)sc3c2)cc1	-10	-68*	-72	3
CC1Cc2ccccc2N1CC(=O)NC(=O)NCc1ccccc1 (configuration not stated)	2	-75*	-75	2
COc1cccc(Nc2nc(-c3sc(C)nc3C)cs2)c1	23	23	41	6
CCOc1ccc(S(=O)(=O)N(C)c2ccc(OCC(=O)NCCc3ccc(OC)cc3)cc2)cc1	14	-53*	-63	0
